# Experimental data: PubChem BioAssay AID2384 (Southern Research Specialized Biocontainment Screening …, 2010)
# In all, about 2,300 compounds went through this assay and about 1,100 (48%) were called active. So high a share suggests a set chosen from earlier hits. The list shows a part of the results. Results with a measured potency or affinity are listed apart. A number with no mark means an inactive call. No rule for the calls is given here.
# Test: inhibitors in S. typhi counter-screen strain, dose response, counter-screen for PhoP regulon inhibitor project, fluorescence, 4 h (AID 2384)
# Conditions: S. typhi GFP reporter counter-screen; series mostly up to 150 µM; inhibition: at the top concentration
row,Compound,inhibition [%]
1,CC1(C)CC(=O)C(C=NCC2CCN(C(=O)Cc3ccccc3)CC2)=C(O)C1,3.43
2,Cc1ccc(/C=N/NC(=O)CSc2nc3ccccc3n2C)s1,12
3,CC(C)c1ccc(NC(=O)CSc2nnc(-c3ccccn3)n2C)cc1,-19.7
4,COc1ccc(NC(=O)CC2Sc3ncnn3C2=O)cc1 (configuration not stated),24.8
5,COc1ccc(CCNC2CCCCC2)cc1,-14.9
6,O=Cc1cc(CCC(=O)O)ccc1O,34.3
7,CCOC(=O)c1ccc(NC(=O)c2cc3c(s2)CCC3)cc1,13
8,CCOC(=O)c1ccc(NC(=O)CSc2nc(N3CCOCC3)nc(N3CCOCC3)n2)cc1,3.08
9,CCCCCCOc1ccc(N2C(=O)CC(SC(=NCC)NCC)C2=O)cc1 (configuration not stated),-11.7
10,CCCCOc1ccc(CN2CCC(O)CC2)cc1,37.8
11,Cc1cc(C)n2nc(SCn3nnc4ccccc4c3=O)nc2n1,13.7
12,Cc1ccc(NC(=O)CSc2ccc(-c3ccco3)nn2)cc1,29.4
13,O=C(CCNC(=O)c1ccco1)Nc1cccc(Br)c1,35
14,CCC1(CC)C(=O)NC(=O)NC1=Nc1cccc(OC)c1,-22
15,Cc1ccc(N2C(N)=C(C#N)C(c3cccnc3)C3=C2CC(C)(C)CC3=O)cc1 (configuration not stated),-10.7
16,C=CCSc1nnc(NC(=O)CSc2nc3ccccc3o2)s1,21
17,COc1ccccc1C(=O)NNC1=C(C(=O)C(F)(F)F)CCC1,36.3
18,Cc1cc(C)c(-n2nnnc2SC(C)C)c(C)c1,22.1
19,COc1cc2c(cc1OC)[C@H](Cc1ccc(O)cc1)NCC2,26.9

row,Compound,inhibition [%]
1,Cc1cccc(N2CCN(C(=O)CCN3C(=S)NC(C)(C)CC3C)CC2)c1C (configuration not stated),-24
2,COc1cc2c(cc1OC)CN(C(=O)CCCN1C(=O)c3ccccc3C1=O)CC2,14.8
3,COc1ccc(C(=O)Oc2cc(C(=S)N3CCOCC3)ccc2OC)cc1,-14.6
4,Cc1c(-n2c(SCC(=O)C(C)(C)C)nc3ccccc3c2=O)c(=O)n(-c2ccccc2)n1C,6.64
5,NC(=O)c1ccc[n+](CC(=O)c2cccc([N+](=O)[O-])c2)c1,-22.5
6,NC(=O)c1cc(C(=O)c2ccc(Cl)cc2Cl)c[nH]1,36.3
7,O=Cc1ccc(N2CCCCCC2)cc1,6.54
8,CC(C)CN1CCN(Cc2cnc(N3CCOCC3)s2)CC1CCO (configuration not stated),-6.77
9,O=C1c2ccccc2NC(c2cccc([N+](=O)[O-])c2)N1CCc1ccccc1 (configuration not stated),24
10,CN1C(=O)/C(=C2/C=Cc3ccccc3N2CCCS(=O)(=O)O)SC1=S,37.2
11,CCOC(=O)c1nc(C)n(-c2cc(Cl)ccc2Cl)n1,6.17
12,COc1ccccc1C1CN(c2ccc(F)cc2F)N=C1c1cccs1 (configuration not stated),-4.35
13,Cc1n[nH]c(=O)nc1NCCc1ccccc1,3.25
14,Cc1cccc(OCCSc2nnc(-c3ccoc3C)n2C)c1,17.9
15,CC(C)CC(=O)N1CCN(C(=O)CCC2CCCC2)CC1,10.6
16,Cc1cccc(NC(=O)C2CCCN2S(=O)(=O)c2ccc3c(c2)n(C)c(=O)c(=O)n3C)c1 (configuration not stated),30.3
17,O=C(CCN1CCOCC1)Nc1ccccc1,12.2
18,O=C(Nc1ccc(Cl)cc1)N1CCCN(Cc2ccccc2F)C1,22.7
19,Cc1cc(=O)oc2ccc(OCC(=O)N3CCC(C)CC3)cc12,9.4

row,Compound,inhibition [%]
1,O=C(COc1ccc(Cl)cc1)N1CCN(C2CCCC2)CC1,20.5
2,O=C(O)COc1ccc(F)cc1Br,-9.25
3,O=C(/C=C/c1ccc(Cl)cc1Cl)NCc1ccncc1,21.3
4,CCCSc1nc2cc(OC)c(OC)cc2c(=N)n1CCCN1CCOCC1,13.2
5,COc1ccccc1Nc1nc(Cl)c(C=O)s1,28.1
6,COc1ccccc1-n1nc(C(=O)NCc2ccco2)c2ccccc2c1=O,-0.37
7,CC(C)(C)c1ccc(NC(=O)NCc2ccco2)cc1,-4.75
8,CC(C)(C)c1nc(SCC(=O)NCc2ccco2)c2ccccc2n1,-21.9
9,CCOC(=O)c1cc(-c2ccncc2)nc2c1c(C)nn2-c1ccccn1,-11.7
10,COc1cc(C(c2nnnn2C2CCCC2)N2CCN(C)CC2)cc(OC)c1OC (configuration not stated),-10.6
11,COc1ccc(N=CC2=C(Nc3ccc(OC)cc3)c3c(C)nn(-c4ccccn4)c3CC2)cc1,19.6
12,Cc1cc(C)nc(SCC(=O)Nc2sc3c(c2C#N)CCC(C)C3)n1 (configuration not stated),20.4
13,O=C(CSc1nc2c(c(=O)n1-c1ccc(F)cc1)SCC2)NCc1ccco1,-2.97
14,O=C(CSc1ncc(-c2ccc(F)cc2)[nH]1)NCc1ccco1,-28.9
15,Oc1ccccc1N=Cc1c(O)ccc2oc3c(c12)CCCC3,7.25
16,CCCCOc1ccc(C2=NNC(=O)CC2)cc1,23.2
17,Cc1c(C(=O)Nc2ccncc2)sc2nc(-c3ccc(F)cc3)cn12,-1.91
18,Cc1ccc(C(=O)Nc2ccc3c(c2)ncn3C)cc1,18.6
19,Cc1cc(C)c([C@@H]2C[C@H]3CN(C4CCCC4)C(=O)[C@]34CCCN24)c(-n2cccn2)c1,2.81
